SMILES strings stand for the structures. Screen size: about 59,000 compounds; about 6,200 (11%) were called active. Not shown: some 9% with an inconclusive outcome. Cut-off read from the data, not from the text of the source: active = max dye-equivalent concentration above about 10 nM; inconclusive = mostly about 1.1 nM to 9.6 nM; inactive = weaker than that. Only a selection was taken, and actives are over-represented in it overall. Some compounds were tested as several samples or in several runs, with calls that do not always agree.

This experiment can be described thus: qHTS Assay for Spectroscopic Profiling in 4-MU Spectral Region. As to conditions: compound autofluorescence, 340/450 nm, 4-MU equivalents; stronger effect = higher value. The text has this: NIH Molecular Libraries Screening Centers Network [MLSCN] NIH Chemical Genomics Center [NCGC] […] Occasionally, the artifactual effect may originate from the compounds own spectral or other biophysical properties which generally tend to track its assay concentration. Pre-screening/profiling the library with respect to the compounds spectral properties should help one exclude false positives early on. While the most informative fluorescent profiling data set is obtained by performing a full excitation and emission scan of each well by using a monochromator-based plate reader, such an approach is practical only on a very limited scale as scanning each well requires long time. An alternative approach, applied here, is to perform plate reader scans using selected excitation and emission wavelength pairs to generate a multidimensional relational database that correlates compound concentration and the respective relative fluorescence intensity at a given wavelength set. A standard curve of 4-methylumbelliferone (4-MU) present on each plate as six-point concentration series, was used to compute a normalized fluorescence response, termed dye-equivalent concentration, for each compound at each concentration.
NCGC Assay Protocol Summary: Buffer: 100 mM Tris buffer, pH 8.0 Dye standard plate: The wells in columns 1 through 4 of a Kalypsys polypropylene 1536-well compound plate were filled with standard solutions of fluorophore corresponding to the spectral region of interest. Solutions of 4-MU were placed in the following wells: A1, B1: 3 mM, A2, B2: 300 uM, A3, B3: 30 uM, A4, B4: zero (DMSO), C1, D1: 3 uM, C2, D2: 900 nM, C3, D3: 300 nM, C4, D4: zero (DMSO). Assay Steps: Six uL of buffer were dispensed to 1536-well Greiner black plates. Compounds and dye standards (23 nL) were transferred via Kalypsys PinTool. The plates were incubated for 15 min at room temperature, and then read on ViewLux (Perkin-Elmer) High-throughput CCD imager using 340 nm and 450 nm excitation and emission filter set. Keywords: NIH Roadmap, MLSCN, MLI, MLSMR, qHTS, NCGC, Fluorescent Profiling, 4MU, 4-MU
Take `CCCn1c(SCC(=O)N2CCc3ccccc32)nnc1-c1ccncc1`: the max dye-equivalent concentration result is “inactive”.
With `COc1cccc(OCC(=O)Nc2ccccc2C(N)=O)c1`, the max dye-equivalent concentration entry is “inactive”.
Regarding `CN1CCN(c2ncc3nc(-c4ccc(Cl)cc4)c(=O)n(-c4ccccc4)c3n2)CC1`, the max dye-equivalent concentration was 52 nM (active).
Take `CC(C)NC(=O)N1CC[C@@]2(CCCN(C(=O)c3cccn3C)C2)C1`: the max dye-equivalent concentration result is “inactive”.
With `N=C(CC(=O)Nc1ccccn1)c1ccccc1`, the max dye-equivalent concentration entry was “inactive”.
`CCOc1ccc(N=NS(=O)(=O)O)cc1`: the max dye-equivalent concentration entry was “inactive”.
With `COc1ccc(C2CC(c3ccc(C)cc3)Nc3nc(N)nn32)cc1` (stereo not given), the max dye-equivalent concentration was 2500 nM (active).
With `Cc1cc(OCC(=O)O)c(Cl)cc1Cl`, the max dye-equivalent concentration entry was “inactive”.
As to `Cc1ccn2cc(-c3nonc3C)cc2c1`, the max dye-equivalent concentration entry was “inactive”.
On the same count and under the same terms, as for `CCCC(=O)Nc1ccc(C(=O)NCCCn2ccnc2)cc1`, the entry is “inactive”.
On to `Cc1ccc(CNC(=O)C2CC(=O)N(C3CCCCCCC3)C2)cc1` (stereo not given), for which the max dye-equivalent concentration entry is “inactive”.
Take `CCn1c(=N)c(S(=O)(=O)c2ccc(F)cc2)cc2c(=O)n3ccccc3nc21`: the max dye-equivalent concentration was 590 nM (active).
With `CSc1nsc(SC)c1NC(=O)OC1CCCCC1`, the max dye-equivalent concentration result is “inactive”.
In the case of `CC1(C)CC(=O)NC=C(c2ccccc2)C1`, the max dye-equivalent concentration entry was “inactive”.
Same read-out and setting: the entry for `CCOc1ccccc1-n1c(SCC(=O)NCc2ccco2)nnc1-c1ccncc1` is “inactive”; for `CC(C)(O/N=C(\C(=O)N[C@@H]1C(=O)N2C(C(=O)[O-])=C(C[n+]3ccccc3)CS[C@@H]12)c1csc(N)n1)C(=O)O` it is “inactive”.
`O=C(O)Cc1ccc(-c2ccccc2)cc1`: the max dye-equivalent concentration is 49 nM (active) and the result was inactive.
On to `C[C@H](CCC(=O)NCC(=O)O)[C@H]1CC[C@H]2[C@H]3[C@@H](C[C@@H](O)[C@]12C)[C@]1(C)CC[C@H](O)C[C@@H]1C[C@@H]3O`, for which the max dye-equivalent concentration result was “inactive”.
Regarding `Cc1noc(C)c1CSc1nnc2ccc3ccccc3n12`, the max dye-equivalent concentration entry was “inactive”.
Regarding `O=C(O)Cc1ccc(NC(=O)c2cccs2)cc1`, the max dye-equivalent concentration entry was “inactive”.
On to `Cc1ccc(-n2c(N)c(C(=O)N3CCOCC3)sc2=S)c(C)c1`, for which the max dye-equivalent concentration result is “inactive”.
Same read-out and setting: as for `O=C(Nc1cccc(NC(=O)N2CCN(c3ccccc3)CC2)c1)N1CCN(c2ccccc2)CC1`, the entry is “inactive”.
Same read-out and setting: as for `CCCCNc1nc2ccccc2nc1NS(=O)(=O)c1cccs1`, the figure is 45 nM (active); as for `N=c1c2c3c(sc2ncn1CCCN1CCOCC1)CCCCC3`, “inactive”; as for `CCOC(=O)CSc1nc2c(sc(=S)n2CCc2ccccc2)c(=O)n1Cc1ccco1`, “inactive”.
Regarding `C=CCn1c(SCc2nnc(-c3ccccc3)o2)nnc1C(O)c1ccccc1` (stereo not given), the max dye-equivalent concentration result is “inactive”.
`CCc1nnc(NC(=O)C2CCCN2S(=O)(=O)c2ccccc2)s1` (stereo not given): the max dye-equivalent concentration was 18 nM (active).
On to `O=C(CNCCO)NC12CC3CC(CC(C3)C1)C2`, for which the max dye-equivalent concentration result is “inactive”.
For `CCS(=O)(=O)n1nc(-c2ccc(OC)cc2)nc1SC`, the max dye-equivalent concentration entry is “inactive”.
